For 13 compounds, growth results are on record in PubChem BioAssay (NCI).

Some test systems named below: DU-145 prostate; K-562 leukemia; MALME-3M melanoma; MDA-MB-231 breast; RXF 393 renal; SF-268 CNS; SF-295 CNS; SF-539 CNS; UACC-257 melanoma; M14 melanoma.
Assay in all cases: NCI-60 one-dose screen, 48 h (100 = growth as untreated, 0 = no growth, -100 = all killed)
Details in all cases: 10 µM unless noted

This is part of a sample that, as a whole, favours compounds with a hit. Of some 83,000 tested, about 20% had one in any assay.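 Assay: single dose, 48 h. Readout: percent growth (0 = no net growth; negative = cell death). Active: <10.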 Unmarked numbers belong to inactive results. Active and inactive are the calls of the source.

Regarding `CN1CCN(C(=O)c2c3c(n4ccccc24)C(=O)c2ncccc2C3=O)CC1`, the growth in the experiment with DU-145 prostate is 56.8%; in the experiment with K-562 leukemia it was 54.1%; with MALME-3M melanoma, 72.1%; in the experiment on MDA-MB-231 breast, 79.5%; in the experiment on RXF 393 renal it was 60.8%; in the experiment on SF-268 CNS, 52.9%. Further, the growth in the experiment with SF-295 CNS is 73.5%; in the experiment on SF-539 CNS, 58%; with UACC-257 melanoma, 97.7%; in the experiment with M14 melanoma, 49%.
In the case of `COc1cccc(-c2nn(-c3ccccc3)cc2-c2ccnc(NCCNC(=O)Nc3cccc(C(F)(F)F)c3)c2)c1`, the growth in the experiment on DU-145 prostate is 26.2%; with K-562 leukemia, 2.52% (active); in the experiment with MALME-3M melanoma, 51.2%; in the experiment on MDA-MB-231 breast it was -10% (active); with RXF 393 renal, 21.6%; with SF-268 CNS it was 35.2%. For the same compound, the growth in the experiment on SF-295 CNS is 27.6%; in the experiment with SF-539 CNS it was 57.7%; in the experiment with UACC-257 melanoma, 27.6%; with M14 melanoma it was 7.52% (active).
In the case of `Cc1ccc(-c2cc3c(cc2O)C2CCCCC2(N2CCOCC2)O3)cc1` (stereo not given), the growth with DU-145 prostate was 106%; in the experiment on K-562 leukemia, 89.1%; in the experiment with MALME-3M melanoma, 101%; with MDA-MB-231 breast it was 114%; in the experiment with RXF 393 renal it was 90.6%; in the experiment on SF-268 CNS, 97.2%. The growth in the experiment with SF-295 CNS was 103%; in the experiment on SF-539 CNS it was 105%; in the experiment on UACC-257 melanoma, 102%; in the experiment on M14 melanoma, 92.5%.
For the compound `c1csc(-c2c3ccc(=[N+]4CCCCC4)cc-3oc3cc(N4CCCCC4)ccc23)c1`, the growth in the experiment with DU-145 prostate was -96.6% (active); in the experiment with K-562 leukemia, -29.5% (active); in the experiment with MALME-3M melanoma it was -58.8% (active); in the experiment with MDA-MB-231 breast it was -50.9% (active); with RXF 393 renal, -97% (active); in the experiment with SF-268 CNS, -88.8% (active). Also, the growth was -53.7% (active) with SF-295 CNS, -91.3% (active) with SF-539 CNS, -69.8% (active) with UACC-257 melanoma and -87.8% (active) with M14 melanoma.
As for `C=C1C(=O)O[C@H]2[C@H]1CC/C(CNC(=O)/C=C/c1ccc(Cl)cc1Cl)=C\CC[C@@]1(C)O[C@@H]21`, the growth is -80.7% (active) with DU-145 prostate; -31.2% (active) in the experiment on K-562 leukemia; -89.8% (active) in the experiment with MALME-3M melanoma; -42.1% (active) with MDA-MB-231 breast; -84.6% (active) with RXF 393 renal; -69.7% (active) with SF-268 CNS. The growth was 39.2% with SF-295 CNS, -72.4% (active) in the experiment on SF-539 CNS, -51.7% (active) in the experiment with UACC-257 melanoma and -57.5% (active) in the experiment on M14 melanoma.
`c1cc2ccc3cc2cc1CNCCOCCNCc1ccc2ccc(cc2c1)CNCCOCCNC3`: the growth was -29.3% (active) with DU-145 prostate; 6.81% (active) in the experiment on K-562 leukemia; -64.5% (active) in the experiment on MALME-3M melanoma; -53.8% (active) in the experiment with MDA-MB-231 breast; -40.1% (active) in the experiment on RXF 393 renal; -55.5% (active) in the experiment on SF-268 CNS. For the same compound, the growth in the experiment on SF-295 CNS was 14.5%; with SF-539 CNS, -53.4% (active); in the experiment on UACC-257 melanoma, 25.5%; in the experiment on M14 melanoma it was 89.6%.
Consider `CCN1C(=O)N(CC)C2Nn3c(s/c(=C\c4cccc([N+](=O)[O-])c4)c3=O)=NC21` (stereo not given), for which the growth with DU-145 prostate was 30.5%; with K-562 leukemia, 19.9%; with MALME-3M melanoma, 57.8%; with MDA-MB-231 breast, 30.7%; in the experiment with RXF 393 renal, 25.4%; in the experiment with SF-268 CNS, 63.9%. Also, the growth in the experiment on SF-295 CNS is 31%; in the experiment on SF-539 CNS, 12.8%; in the experiment on UACC-257 melanoma it was 77.5%; with M14 melanoma it was 22.2%.
For the compound `CCN(CC)CCCNc1ccc(Nc2ccc(OC)cc2)cc1`, the growth was 90.7% in the experiment with DU-145 prostate; 34.1% with K-562 leukemia; 104% in the experiment on MALME-3M melanoma; 34.6% with MDA-MB-231 breast; 90.5% with RXF 393 renal; 77.5% in the experiment on SF-268 CNS. In addition, the growth with SF-295 CNS was 120%; with SF-539 CNS, 98.6%; in the experiment on UACC-257 melanoma, 87.4%; with M14 melanoma, 94.7%.
Take `Cc1cc(NCCCCNc2ccnc3cc(Cl)ccc23)nc(Nc2ccc(C(=O)N3CCCCC3)cc2)n1`: the growth with DU-145 prostate was 21.8%; with K-562 leukemia, -46.2% (active); with MALME-3M melanoma, -76.3% (active); in the experiment with MDA-MB-231 breast it was -41.1% (active); with RXF 393 renal, -74.4% (active); with SF-268 CNS it was -38.3% (active). Further, the growth is -60.3% (active) in the experiment with SF-295 CNS, -79.6% (active) with SF-539 CNS, -67.5% (active) with UACC-257 melanoma and -85% (active) in the experiment on M14 melanoma.
With `O=C(COc1ccc(/C=C2\Oc3ccccc3C2=O)cc1)Nc1nc2c(s1)CCCC2`, the growth in the experiment with DU-145 prostate was -79.7% (active); in the experiment with K-562 leukemia, 20.9%; in the experiment on MALME-3M melanoma, 22.6%; in the experiment on MDA-MB-231 breast, 22.2%; with RXF 393 renal, -5.41% (active); in the experiment with SF-268 CNS it was -9.96% (active). Moreover, the growth is 101% with SF-295 CNS, -95.7% (active) in the experiment with SF-539 CNS, 104% with UACC-257 melanoma and 98.3% in the experiment on M14 melanoma.
As for `CCOC(=O)c1c(-c2ccc(Cl)cc2)c(C#N)c(=O)n(-c2ccccc2CC)c1N`, the growth in the experiment with DU-145 prostate was 93.5%; in the experiment with K-562 leukemia, 77.6%; with MALME-3M melanoma, 100%; in the experiment on MDA-MB-231 breast, 90.8%; in the experiment with RXF 393 renal, 111%; in the experiment with SF-268 CNS, 86.8%. Besides, the growth in the experiment on SF-295 CNS was 74.3%; in the experiment on SF-539 CNS it was 100%; in the experiment on UACC-257 melanoma, 113%; in the experiment with M14 melanoma, 105%.
`COc1cc(-c2nn(-c3ccccc3)cc2-c2ccnc(NCCNS(=O)(=O)c3ccc(Cl)cc3)n2)ccc1Cl`: the growth was 50.7% with DU-145 prostate; 27.7% in the experiment on K-562 leukemia; 70% in the experiment with MALME-3M melanoma; 53.5% in the experiment with MDA-MB-231 breast; 34.9% in the experiment with RXF 393 renal; 41.2% with SF-268 CNS. Besides, the growth in the experiment on SF-295 CNS was 30.6%; in the experiment on SF-539 CNS, 60.3%; in the experiment on UACC-257 melanoma, 34.8%; in the experiment with M14 melanoma, 24.3%.
Consider `Oc1c(CN2CCCC2)cc(COCc2ccc(Br)cc2)c2cccnc12`, for which the growth with DU-145 prostate was 22.7%; with K-562 leukemia, 8.51% (active); in the experiment on MALME-3M melanoma, -3.92% (active); in the experiment with MDA-MB-231 breast, 5.06% (active); with RXF 393 renal, 20%; with SF-268 CNS it was 10.8%. Further, the growth in the experiment with SF-295 CNS was 13%; in the experiment on SF-539 CNS it was -23.5% (active); in the experiment with UACC-257 melanoma, -29.5% (active); in the experiment on M14 melanoma it was -3.51% (active).
